Each structure is given as a SMILES string. This is part of a sample that, as a whole, favours compounds with a hit. Of some 83,000 tested, about 20% had one in any assay.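 Percent growth is the endpoint: 0 to 100 indicates growth inhibition (40 means 60% inhibition), 0 means no net growth, and negative values indicate cell death.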 A number with no mark means an inactive call. Active and inactive are the calls of the source. Rule for the calls: active = growth percent below 10; inactive = the rest.

Test systems include SR leukemia; RPMI-8226 leukemia; OVCAR-8 ovarian; OVCAR-5 ovarian; OVCAR-4 ovarian; SK-OV-3 ovarian; IGROV1 ovarian; OVCAR-3 ovarian; HS 578T breast; NCI/ADR-RES ovarian; T-47D breast; BT-549 breast; MDA-MB-435 melanoma; SW-620 colon; MCF7 breast; HCT-116 colon; HCC-2998 colon; KM12 colon.
Holding throughout (assay): NCI-60 one-dose screen, 48 h (100 = growth as untreated, 0 = no growth, -100 = all killed)
Common to all, as to conditions: 10 µM unless noted

For `COc1ccc(C2NN=C3c4ccccc4CCC32)cc1` (configuration not stated), the growth with SR leukemia is 3.17% (active); in the assay with RPMI-8226 leukemia, 21.7%; in the assay on OVCAR-8 ovarian it was 80.4%; with OVCAR-5 ovarian it was 90.5%; in the assay on OVCAR-4 ovarian it was 71.4%; in the assay on SK-OV-3 ovarian, 77%. Also, the growth in the assay with IGROV1 ovarian is 16.8%; in the assay on OVCAR-3 ovarian, 37.6%; in the assay with HS 578T breast it was 62.3%; with NCI/ADR-RES ovarian, 29.9%; with T-47D breast it was 35.3%; with BT-549 breast, 67.4%. In addition, the growth was -15.7% (active) in the assay with MDA-MB-435 melanoma; 29.9% with SW-620 colon; 5.11% (active) in the assay on MCF7 breast; 64.4% with HCT-116 colon; 67.3% in the assay with HCC-2998 colon; 26.3% in the assay with KM12 colon.
For `CCN(CC)CCOc1ccc(Cl)c(C)c1`, the growth in the assay with SR leukemia is 92.3%; in the assay on RPMI-8226 leukemia, 99.9%; with OVCAR-8 ovarian, 104%; with OVCAR-5 ovarian, 101%; in the assay on OVCAR-4 ovarian, 117%; in the assay with SK-OV-3 ovarian, 98.1%. The growth in the assay on IGROV1 ovarian is 99.6%; in the assay with OVCAR-3 ovarian it was 95.1%; in the assay on HS 578T breast it was 103%; in the assay on NCI/ADR-RES ovarian, 102%; with T-47D breast, 104%; with BT-549 breast, 112%. Moreover, the growth in the assay with MDA-MB-435 melanoma was 106%; in the assay on SW-620 colon, 106%; with MCF7 breast, 96.2%; with HCT-116 colon, 98.5%; in the assay on HCC-2998 colon, 90.6%; with KM12 colon, 105%.
As for `O=c1[nH]c(Nc2ccc(S(=O)(=O)O)cc2)nc2nc(Nc3ccc(NC(=S)Nc4ccccc4)cc3)nc(-c3ccc(O)cc3O)c12`, the growth in the assay with SR leukemia is 61.7%; with RPMI-8226 leukemia, 82.6%; in the assay on OVCAR-8 ovarian, 55.5%; with OVCAR-5 ovarian it was 116%; with OVCAR-4 ovarian it was 107%; in the assay with SK-OV-3 ovarian, 114%. The growth is 61.7% in the assay on IGROV1 ovarian; 119% in the assay on OVCAR-3 ovarian; 102% with HS 578T breast; 109% with NCI/ADR-RES ovarian; 90.7% with T-47D breast; 152% with BT-549 breast. Further, the growth is 111% in the assay on MDA-MB-435 melanoma; 107% in the assay on SW-620 colon; 107% in the assay on MCF7 breast; 109% with HCT-116 colon; 112% with HCC-2998 colon; 95.2% with KM12 colon.
As for `CCN(CC)CCOc1ccc(/C(=C(/C)c2ccccc2)c2ccc(OC(C)=O)cc2)cc1`, the growth with SR leukemia was 112%; in the assay with RPMI-8226 leukemia, 100%; in the assay with OVCAR-8 ovarian, 112%; with OVCAR-5 ovarian, 98.2%; with OVCAR-4 ovarian, 100%; in the assay with SK-OV-3 ovarian it was 106%. Besides, the growth is 105% in the assay on IGROV1 ovarian; 104% in the assay with OVCAR-3 ovarian; 95.2% in the assay with HS 578T breast; 101% in the assay on NCI/ADR-RES ovarian; 60.2% in the assay on T-47D breast; 69.1% in the assay with BT-549 breast. Also, the growth was 94.8% in the assay on MDA-MB-435 melanoma; 95.5% with SW-620 colon; 41.7% in the assay on MCF7 breast; 79% in the assay with HCT-116 colon; 103% in the assay with HCC-2998 colon; 102% with KM12 colon.
With `O=C1/C(=C/c2ccccc2)Oc2ccc(O)c(I)c21`, the growth in the assay with SR leukemia is 98.2%; in the assay with RPMI-8226 leukemia it was 95.4%; with OVCAR-8 ovarian, 96.7%; with OVCAR-5 ovarian it was 108%; in the assay with OVCAR-4 ovarian, 95.4%; with SK-OV-3 ovarian, 99.6%. Besides, the growth in the assay on IGROV1 ovarian is 68.3%; in the assay with OVCAR-3 ovarian it was 101%; in the assay on HS 578T breast, 80.8%; with NCI/ADR-RES ovarian, 99.3%; in the assay on T-47D breast, 77.5%; in the assay with BT-549 breast, 84.3%. Besides, the growth with MDA-MB-435 melanoma was 103%; with SW-620 colon, 95.5%; with MCF7 breast, 54.8%; in the assay with HCT-116 colon it was 98.2%; in the assay with HCC-2998 colon, 114%; with KM12 colon, 98.8%.
In the case of `COc1ccc(OC)c(/C=C2\Oc3cc(OCCCN4CCCC4)ccc3C2=O)c1`, the growth with SR leukemia is -22.8% (active); in the assay with RPMI-8226 leukemia it was 77.7%; in the assay on OVCAR-8 ovarian, 78.1%; with OVCAR-5 ovarian it was 82.1%; in the assay with OVCAR-4 ovarian, 86.7%; in the assay with SK-OV-3 ovarian it was 110%. For the same compound, the growth in the assay with IGROV1 ovarian was 84.2%; with OVCAR-3 ovarian it was 91%; in the assay on HS 578T breast it was 80.8%; in the assay with NCI/ADR-RES ovarian, 80.3%; with T-47D breast, 92.6%; with BT-549 breast, 87.9%. Also, the growth in the assay on MDA-MB-435 melanoma was 91.2%; with SW-620 colon, 55.9%; with MCF7 breast, 55.7%; in the assay on HCT-116 colon, 46.1%; in the assay on HCC-2998 colon, 87.3%; with KM12 colon, 73.6%.
As for `C=C1CC2(OC1=O)C(=O)N(CCCN1C(=O)C3(CC(=C)C(=O)O3)c3ccccc31)c1ccccc12` (configuration not stated), the growth with SR leukemia was 3.74% (active); in the assay on RPMI-8226 leukemia, -33.3% (active); in the assay on OVCAR-8 ovarian, 11.6%; in the assay on OVCAR-5 ovarian, 21.9%; with OVCAR-4 ovarian, 25.2%; in the assay with SK-OV-3 ovarian it was 111%. Further, the growth is 35% in the assay on IGROV1 ovarian; -13% (active) with OVCAR-3 ovarian; 58.2% in the assay on HS 578T breast; 50% with NCI/ADR-RES ovarian; 4.15% (active) in the assay on T-47D breast; 33.5% in the assay on BT-549 breast. Moreover, the growth in the assay with MDA-MB-435 melanoma was -17.1% (active); in the assay with SW-620 colon, -67.4% (active); in the assay with MCF7 breast, -18.9% (active); in the assay with HCT-116 colon, -8.31% (active); with HCC-2998 colon it was 86.2%; with KM12 colon, 72.9%.
Turning to `CCOC(=O)C1C(=O)C=C(c2ccc(OC)cc2)CC1c1sc(N(C)Cc2ccccc2)nc1Cl` (configuration not stated), the growth in the assay with SR leukemia is 81%; in the assay on RPMI-8226 leukemia, 63.9%; in the assay with OVCAR-8 ovarian, 80.9%; with OVCAR-5 ovarian it was 86.2%; in the assay on OVCAR-4 ovarian it was 78.2%; in the assay with SK-OV-3 ovarian, 90%. Further, the growth in the assay on IGROV1 ovarian was 104%; in the assay with OVCAR-3 ovarian it was 87.5%; in the assay on HS 578T breast, 49.2%; in the assay on NCI/ADR-RES ovarian, 88.2%; in the assay on T-47D breast, 64.2%; in the assay with BT-549 breast it was 94.4%. For the same compound, the growth in the assay with MDA-MB-435 melanoma was 85.1%; in the assay with SW-620 colon, 82.9%; in the assay on MCF7 breast it was 83.5%; in the assay on HCT-116 colon, 71.9%; in the assay with HCC-2998 colon, 98.9%; in the assay on KM12 colon it was 81.4%.
For `COc1cc(C(=O)/C=C/c2c(C)n([O-])c3ccc(C(F)(F)F)cc3[n+]2=O)cc(OC)c1OC`, the growth with SR leukemia is 24.4%; in the assay on RPMI-8226 leukemia it was 59.6%; with OVCAR-8 ovarian, 8.63% (active); with OVCAR-5 ovarian it was 122%; in the assay with OVCAR-4 ovarian, 89.5%; in the assay with SK-OV-3 ovarian, 87.3%. In addition, the growth was 111% in the assay with IGROV1 ovarian; -18.9% (active) in the assay on OVCAR-3 ovarian; 119% with HS 578T breast; 75.7% in the assay on NCI/ADR-RES ovarian; 18.3% in the assay on T-47D breast; 80.6% with BT-549 breast. In addition, the growth in the assay with MDA-MB-435 melanoma is 94.1%; in the assay on SW-620 colon, 26%; in the assay with MCF7 breast it was 45.4%; with HCT-116 colon it was 21.1%; in the assay on HCC-2998 colon it was 105%; with KM12 colon it was 91.4%.

(Values after PubChem BioAssay (NCI).)
